Laboratory results from PubChem BioAssay AID1159580 (chemical genetic matrix, 2015).
Where “and” joins values, the source holds several entries; their conditions need not be identical. Identical values can stand only once. Hit rate of the full screen: of about 5,500 compounds, about 2,000 (36%) were called active. Not shown: some 18% with an inconclusive outcome. Rule as the data show it: active = normalized growth mostly below about 0.91 (no sharp cut-off); inconclusive = no clear call, values can overlap the other calls; inactive = mostly above about 0.92. Some of the results follow.

Test: chemical genetic growth profiling, strain panel (AID 1159580);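 also: tested at 20 µM; growth read once vehicle control cultures reached saturation at 30 °C; 1 = growth at the plate median or of vehicle wells; lower values mean less growth of the strain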
Details: S. cerevisiae deletion strains, growth OD

Measured: normalized growth

NC(=O)N1c2ccccc2CC(=O)c2ccccc21
inactive: locus YAL013W, strain DEP1, active compounds read low 0.996 | locus YAL021C, strain ccr4, active compounds read low 0.991 | locus YAL026C, strain drs2, active compounds read low 0.998 | locus YAL030W, strain snc1, active compounds read low 0.993 | locus YBL061C, strain skt5, active compounds read low 0.994 | locus YBR009C, strain hhf1, active compounds read low 0.942 | locus YBR021W, strain FUR4, active compounds read low 0.969 | locus YBR023C, strain chs3, active compounds read low 1 | locus YBR171W, strain sec66, active compounds read low 0.989 | locus YBR229C, strain ROT2, active compounds read low 0.993 | locus YBR231C, strain swc5, active compounds read low 0.974 | locus YBR279W, strain paf1, active compounds read low 0.99 | locus YCL011C, strain gbp2, active compounds read low 0.991 | locus YCL016C, strain dcc1, active compounds read low 1.01 | locus YCL029C, strain bik1, active compounds read low 0.978 | locus YCL069W, strain vba3, active compounds read low 0.956 | locus YCR088W, strain abp1, active compounds read low 0.976 | locus YDL005C, strain med2, active compounds read low 0.971 | locus YDL035C, strain GPR1, active compounds read low 0.996 | locus YDL040C, strain nat1, active compounds read low 0.992 | locus YDL074C, strain BRE1, active compounds read low 1.03 | locus YDL101C, strain DUN1, active compounds read low 0.992 | locus YDL134C, strain PPH21, active compounds read low 0.989 | locus YDL185W, strain tfp1, active compounds read low 0.976 | locus YDL192W, strain arf1, active compounds read low 0.975 | locus YDR001C, strain nth1, active compounds read low 0.979 | locus YDR069C, strain doa4, active compounds read low 0.963 | locus YDR101C, strain arx1, active compounds read low 0.994 | locus YDR137W, strain rgp1, active compounds read low 0.991 | locus YDR150W, strain NUM1, active compounds read low 1 | locus YDR159W, strain sac3, active compounds read low 0.931 | locus YDR162C, strain NBP2, active compounds read low 1.02 | locus YDR195W, strain ref2 0.927 | locus YDR297W, strain sur2, active compounds read low 0.988 | locus YDR318W, strain mcm21, active compounds read low 0.962 | locus YDR334W, strain swr1, active compounds read low 0.95 | locus YDR335W, strain msn5, active compounds read low 0.973 | locus YDR388W, active compounds read low 0.991 | locus YDR392W, strain spt3, active compounds read low 0.956 | locus YDR502C, strain sam2, active compounds read low 0.994 | locus YEL003W, strain gim4, active compounds read low 0.987 | locus YEL037C, strain rad23, active compounds read low 0.984 | locus YEL061C, strain CIN8 (second series), active compounds read low 0.98 | locus YEL061C, strain CIN8, active compounds read low 0.998 | locus YER015W, strain faa2, active compounds read low 0.993 | locus YER016W, strain bim1, active compounds read low 1.01 | locus YER110C, active compounds read low 0.975 | locus YER111C, strain swi4, active compounds read low 0.993 | locus YER155C, strain BEM2 (second series), active compounds read low 0.97 | locus YER155C, strain BEM2, active compounds read low 0.982 | locus YER167W, strain BCK2, active compounds read low 0.967 | locus YFR010W, strain ubp6, active compounds read low 0.947 | locus YGL078C, strain dbp3, active compounds read low 0.99 | locus YGL086W, strain mad1, active compounds read low 0.974 | locus YGL167C, strain pmr1, active compounds read low 0.968 | locus YGL173C, strain kem1, active compounds read low 0.948 | locus YGL227W, strain vid30, active compounds read low 1.01 | locus YGL240W, strain doc1, active compounds read low 0.948 | locus YGL248W, strain PDE1, active compounds read low 0.987 | locus YGL253W, strain hxk2, active compounds read low 0.966 | locus YGR078C, strain PAC10, active compounds read low 1.01 | locus YGR135W, strain pre9, active compounds read low 1 | locus YGR229C, strain SMI1, active compounds read low 1 | locus YGR252W, strain gcn5, active compounds read low 0.922 | locus YHR013C, strain ard1, active compounds read low 0.995 | locus YHR027C, strain rpn1, active compounds read low 0.972 | locus YHR030C, strain SLT2, active compounds read low 0.983 and 0.997 | locus YHR079C, strain IRE1 (second series), active compounds read low 0.968 | locus YHR079C, strain IRE1, active compounds read low 0.997 | locus YHR094C, strain hxt1, active compounds read low 0.978 | locus YHR129C, strain ARP1, active compounds read low 0.99 | locus YHR142W, strain chs7, active compounds read low 0.977 | locus YHR200W, strain rpn10, active compounds read low 0.97 | locus YIL066C, strain RNR3, active compounds read low 0.991 | locus YIL073C, strain SPO22, active compounds read low 0.955 | locus YIL125W, strain kgd1, active compounds read low 0.998 | locus YIR030C, strain dcg1, active compounds read low 0.981 | locus YJL092W, strain hpr5, active compounds read low 0.995 | locus YJL095W, strain BCK1 (second series), active compounds read low 0.997 | locus YJL095W, strain BCK1, active compounds read low 1.02 and 0.994 | locus YJL115W, strain asf1, active compounds read low 0.992 | locus YJL129C, strain trk1, active compounds read low 0.995 | locus YJL134W, strain LCB3, active compounds read low 0.99 | locus YJL154C, strain vps35, active compounds read low 0.992 | locus YJL164C, strain tpk1, active compounds read low 0.972 | locus YJL166W, strain qcr8, active compounds read low 0.941 | locus YJL168C, strain set2, active compounds read low 0.985 | locus YJL187C, strain SWE1 (second series), active compounds read low 1 | locus YJR043C, strain POL32, active compounds read low 0.979 | locus YJR066W, strain TOR1, active compounds read low 0.946 | locus YJR075W, strain HOC1, active compounds read low 1.05
